Assay results reported in PubChem BioAssay (NCI).
About 79,000 compounds went through this panel and 15% of them were active in at least one assay; those are over-represented in the sample as a whole. No stated cut-off is given here; in the data, active means growth inhibition above about 70%; inactive means the rest. Where a SMILES comes first, the peptide text is derived from it. [ ]: non-standard residue; d: D form. The star is where a group is joined. ξ: configuration not given here. NMeF = CN[C@@H](Cc1ccccc1)C(=O)O; NMeV = CN[C@H](C(=O)O)C(C)C; ξNMeN = CNC(CC(N)=O)C(=O)O; NMeA = CN[C@@H](C)C(=O)O; ξNMeV = CNC(C(=O)O)C(C)C; Boc = CC(C)(C)OC(=O)*

Key:
[1] = NCI Yeast Anticancer Drug Screen. Data for the rad50 strain (AID 155);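 further: 0% = growth of vehicle-only cultures of the same strain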; settings: S. cerevisiae rad50 strain growth inhibition; at 50.0 µM; stronger effect = higher value
How it was run: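 Relative growth inhibition (compound vs vehicle) was measured in yeast with a defined repair-gene alteration.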

[2] = NCI Yeast Anticancer Drug Screen. Data for the mec2-1 strain (AID 157); settings: S. cerevisiae mec2-1 strain, at 50.0 µM, stronger effect = higher value
How it was run: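 Test agents were screened against the mec2-1 yeast strain, with defined DNA repair or cell cycle alteration. Growth was scored as inhibition against vehicle-only controls.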

[3] = NCI Yeast Anticancer Drug Screen. Data for the sgs1 mgt1 strain (AID 161);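 further: 0% = growth of cultures given vehicle only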; settings: S. cerevisiae sgs1 mgt1 strain, at 50.0 µM, stronger effect = higher value
How it was run: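 Test agents were incubated with a DNA-repair-mutant yeast strain. Growth was then read and compared against vehicle-treated controls.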

[4] = NCI Yeast Anticancer Drug Screen. Data for the cln2 rad14 strain (AID 165);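 further: 0% = growth equal to vehicle treated cultures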; settings: S. cerevisiae cln2 rad14 strain, at 50.0 µM, stronger effect = higher value
How it was run: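 Growth of compound-exposed yeast (cln2 rad14 genotype) measured and expressed as inhibition relative to vehicle.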

[5] = NCI Yeast Anticancer Drug Screen. Data for the bub3 strain (AID 167); settings: S. cerevisiae bub3 mutant strain, at 50.0 µM, stronger effect = higher value
How it was run: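 Screening used yeast with an engineered genetic alteration affecting cell cycle control. Compound-exposed cultures were compared with vehicle cultures, and reduced growth was taken as inhibition.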

[6] = NCI Yeast Anticancer Drug Screen. Data for the mlh1 rad18 strain (AID 175); settings: S. cerevisiae mlh1 rad18 strain growth inhibition; at 50.0 µM; stronger effect = higher value
How it was run: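 In this whole-cell yeast screen, a strain with altered DNA damage repair is challenged with compound, and its growth is measured against matched vehicle-treated controls.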

Measured: growth inhibition

COC(=O)c1cc(OC)nc(Cl)n1
inactive: [1] 3.9% | [2] 13.2% | [3] 1.45% | [4] -37% | [5] -11.9% | [6] 1.9%

Cc1cc(C)c(C(=O)c2ccccc2C)c(C)c1
inactive: [1] 21.3% | [2] -1% | [3] -0.35% | [4] -23.5% | [5] 11.3% | [6] 15.7%

C/C(O)=C(/N=Nc1ccc(-c2nc3ccc(C)c(S(=O)(=O)O)c3s2)cc1)C(=O)Nc1ccccc1
inactive: [1] 12.7% | [2] -22.5% | [3] 21.2% | [4] 16% | [5] 19.9% | [6] 26.9%

Nc1cccc2c([N+](=O)[O-])cccc12
inactive: [1] 62.7% | [2] 34.4% | [3] 62.8% | [4] 31.2% | [5] 17% | [6] 60.2%

O=C(O)CCNCC(=O)O
inactive: [1] -28.1% | [2] -32.6% | [3] -21.9% | [4] 3.2% | [5] -21.7% | [6] -23.6%

COC(=O)CN1C(=O)OC(c2ccccc2)C1=O (configuration not stated)
inactive: [1] -0.4% | [2] 1.15% | [3] -4.1% | [4] 8.15% | [5] -3.85% | [6] -13.4%

N#C/C(=C(/N)N1CCOCC1)N1CCOCC1
inactive: [1] -18.4% | [2] -8.95% | [3] -9.15% | [4] -13.6% | [5] 16.1% | [6] -4.2%

COc1ccc2c(ccc[n+]2CC(=O)c2ccc(SC)cc2)c1
inactive: [1] 1.9% | [2] 12.3% | [3] 20.1% | [4] 21.4% | [5] 19.6% | [6] 0.75%

c1ccc2c(c1)cc1ccc3cc4ccccc4c4nnc2c1c34
inactive: [1] -23.1% | [2] -7.3% | [3] -10.2% | [4] -16.8% | [5] -11.9% | [6] -14.6%

O=CNC1CCCCC1c1ccc(C2CCCCC2NC=O)cc1 (configuration not stated)
inactive: [1] -12.1% | [2] 9.1% | [3] -2.35% | [4] -1.55% | [5] 6.2% | [6] 22.8%

c1ccc(-c2ccccc2NC2=NCCO2)cc1
inactive: [1] 6.55% | [2] -2.8% | [3] 2.2% | [4] -25.1% | [5] 11.4% | [6] 5.7%

O=C(O)C(Cc1ccsc1)C(=O)O
inactive: [1] -10.1% | [2] 1.1% | [3] -6.6% | [4] -17% | [5] -6.45% | [6] 12.4%

Cc1ccc(S(=O)(=O)N2CCCC(O)c3ccccc32)cc1 (configuration not stated)
inactive: [1] -18.2% | [2] -15.8% | [3] -29.4% | [4] 11.7% | [5] 6.65% | [6] 3.85%

O=c1nc(-c2ccco2)sc(=O)[nH]1
inactive: [1] -0.05% | [2] -5.6% | [3] -8.35% | [4] 13.2% | [5] -5.85% | [6] -3.4%

CC1Cc2c(cc(N)nc2Br)NC1=O (configuration not stated)
inactive: [1] -10.6% | [2] -6.05% | [3] 6.95% | [4] 19.2% | [5] 3.35% | [6] 10.1%

C/C(=N\N)C1C(=O)c2ccccc2C1=O
inactive: [1] 6.1% | [2] 5.05% | [3] 13.7% | [4] 20.8% | [5] 8.8% | [6] 11.3%

COc1ccc(C(=O)C(C)CN2CCOCC2)cc1 (configuration not stated)
inactive: [1] 68.1% | [2] 22.6% | [3] 40.5% | [4] 32.6% | [5] 52.8% | [6] 53.5%

COC1=CCC2=C(C1)C1(C)CCCC(C)(CO)C1CC2 (configuration not stated)
inactive: [1] 3.1% | [2] 18.5% | [3] -7.9% | [4] 3.4% | [5] 14% | [6] 58.2%

Cc1csc2[nH]c(=O)[nH]c(=O)c12
inactive: [1] 5.5% | [2] 6.05% | [3] -1.4% | [4] -28.1% | [5] -15.2% | [6] 4.5%

CC(C)Cn1cnc2c(Sc3c([N+](=O)[O-])ncn3C)nc(N)nc21
inactive: [1] 7.95% | [2] -14.1% | [3] -13.2% | [4] -1.4% | [5] 2.1% | [6] 7.15%

Nc1nc2c(c(=O)[nH]1)NC(CCNc1ccc(C(=O)NC(CCC(=O)O)C(=O)O)cc1)CN2 (configuration not stated)
inactive: [1] 14% | [2] 14.9% | [3] 25.6% | [4] 19.6% | [5] 7.65% | [6] 16.1%

O=C1C(Nc2ccccc2)=C(c2ccccc2)C(=O)N1c1ccccc1
inactive: [1] 1.15% | [2] -7.55% | [3] 0.7% | [4] -46.2% | [5] -11.8% | [6] -10.8%

COc1ccc(CNc2nc3ccc(C(F)(F)F)cc3nc2-c2ccccc2)cc1OC
inactive: [1] -33.8% | [2] 3.7% | [3] 17.6% | [4] 6.45% | [5] 1.05% | [6] -11.9%

O=[N+]([O-])c1ccc(N=C/C=C\Nc2ccc([N+](=O)[O-])cc2)cc1
inactive: [1] 6.8% | [2] 14.8% | [3] 11.2% | [4] -13.4% | [5] 6.85% | [6] 14.8%

CCCCCCCCCCCCCC/C(C(=O)OC)=C(/O)C(=O)OCC
inactive: [1] -40.4% | [2] -30.4% | [3] -27.6% | [4] -17.2% | [5] -57.8% | [6] -19.9%

O=C(NC(c1ccccc1)C(O)c1ccccc1)C(Cl)Cl (configuration not stated)
inactive: [1] -5.45% | [2] -14.8% | [3] -1.95% | [4] -4.65% | [5] -0.75% | [6] 2.65%

O=C(O)C1CCC2CCCC21 (configuration not stated)
inactive: [1] -25.2% | [2] -7.3% | [3] 8.95% | [4] -10.9% | [5] -18% | [6] 15.5%

O=C(/C=C\c1ccc(Cl)cc1)OCCCCOC(=O)/C=C/c1ccc(Cl)cc1
inactive: [1] 27.1% | [2] 3.15% | [3] -4.45% | [4] 9.5% | [5] 2.9% | [6] 5.25%

O=[N+]([O-])c1ccc(N=Cc2ccc(O)cc2)cc1
inactive: [1] -17.9% | [2] -19.2% | [3] -30.2% | [4] -27.3% | [5] -4.35% | [6] -67.2%

N#Cc1cnn(-c2ccc(Br)cc2)c1N
inactive: [1] 11.4% | [2] 0.6% | [3] 3.1% | [4] -33.8% | [5] -7% | [6] 6.3%

CC1(C)C2CCC1(C)C1(C2)OC(CCl)CS1 (configuration not stated)
inactive: [1] 7.4% | [2] -13.8% | [3] 14.1% | [4] 4.3% | [5] 22.4% | [6] 8.4%

COC(=O)[C@H](C)N(C)C(=O)C(CC(N)=O)N(C)C(=O)[C@H](Cc1ccccc1)N(C)C(=O)[C@@H]1CCCN1C(=O)[C@H](C(C)C)N(C)C(=O)C(C(C)C)N(C)C(=O)[C@@H](NC(=O)OC(C)(C)C)C(C)C (some centres not stated) (Boc-V[ξNMeV][NMeV]P[NMeF][ξNMeN][NMeA]-OMe)
inactive: [1] -20.1% | [2] -16.6% | [3] -13.9% | [4] 8.9% | [5] 8.65% | [6] -5.4%

COc1cc([N+](=O)[O-])ccc1NC(=O)Nc1nccs1
inactive: [1] 5.75% | [2] 29.9% | [3] 11.9% | [4] -9.25% | [5] 22.4% | [6] -37.3%

CNc1ncnc2c1ncn2C
inactive: [1] 20.8% | [2] 24.5% | [3] -7.1% | [4] -17.1% | [5] 1.6% | [6] -2.1%

CCCCn1c2nc3ccccc3c-2nc2cc(OC)c(OC)cc21
inactive: [1] 26.1% | [2] 15.3% | [3] 14.6% | [4] 5.5% | [5] 12.2% | [6] 35.1%

COc1cc2c(cc1OC)C(c1ccc(N=Cc3ccc(N(C)C)cc3)cc1)N(C(=S)Nc1cc(Cl)ccc1Cl)CC2 (configuration not stated)
inactive: [1] 35.5% | [2] 5.15% | [3] 40.7% | [4] 21.7% | [5] 24.1% | [6] 26.9%

CC(=O)OCC1OC(OC(C)=O)C(NS(=O)(=O)Cc2ccccc2)C(OC(C)=O)C1OC(C)=O (configuration not stated)
inactive: [1] 10.5% | [2] 17.4% | [3] 13.7% | [4] -1.35% | [5] -1.2% | [6] 20.4%
